Some test systems named below: EKVX NSCLC; SN12C renal; UO-31 renal; TK-10 renal; ACHN renal; CAKI-1 renal; A498 renal; CCRF-CEM leukemia; MOLT-4 leukemia; SR leukemia; RPMI-8226 leukemia; OVCAR-8 ovarian; OVCAR-5 ovarian; OVCAR-4 ovarian; SK-OV-3 ovarian; IGROV1 ovarian; OVCAR-3 ovarian; HS 578T breast; NCI/ADR-RES ovarian; T-47D breast.
Common to all, as to assay: NCI-60 one-dose screen, 48 h (100 = growth as untreated, 0 = no growth, -100 = all killed)
Conditions in all cases: 10 µM unless noted

Compounds without any hit were thinned out: in the full panel of roughly 83,000, 20% have a hit.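 In brief: 96-well plates, 48 h treatment, single concentration, percent growth endpoint.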 Values without a mark were called inactive. The source made the active and inactive calls. Rule for the calls: active = growth percent below 10; inactive = the rest.

Take `Cn1cc(-c2cc(N)n3nc(-c4cn(C)c5ccc(Br)cc45)cc3n2)c2cc(Br)ccc21`: the growth with EKVX NSCLC was 90.7%; in the experiment with SN12C renal it was 90.3%; with UO-31 renal, 81.8%; with TK-10 renal, 133%; in the experiment on ACHN renal it was 92.2%; with CAKI-1 renal, 79%. Further, the growth is 102% in the experiment on A498 renal; 22.8% with CCRF-CEM leukemia; 48.9% with MOLT-4 leukemia; -13.5% (active) with SR leukemia; 64.3% with RPMI-8226 leukemia; 86.8% in the experiment on OVCAR-8 ovarian. Also, the growth is 100% in the experiment with OVCAR-5 ovarian; 86.1% in the experiment on OVCAR-4 ovarian; 110% in the experiment with SK-OV-3 ovarian; 76.4% in the experiment on IGROV1 ovarian; 109% with OVCAR-3 ovarian; 111% in the experiment with HS 578T breast. In addition, the growth with NCI/ADR-RES ovarian was 86.5%; in the experiment with T-47D breast it was 101%.

In the case of `O=C(NNc1nc2cc(F)ccc2n2c(CN3CC4(COC4)C3)ccc12)c1cnccn1`, the growth with EKVX NSCLC was 17.6%; in the experiment with SN12C renal, 22.4%; with UO-31 renal, 13.7%; in the experiment on TK-10 renal, 38.9%; with ACHN renal it was 13.7%; with CAKI-1 renal, 19.3%. The growth with A498 renal is -6.2% (active); with CCRF-CEM leukemia, 4.02% (active); in the experiment with MOLT-4 leukemia it was 6.4% (active); in the experiment on SR leukemia, 0.659% (active); in the experiment with RPMI-8226 leukemia it was 22%; in the experiment with OVCAR-8 ovarian, 8.35% (active). The growth was 38.1% in the experiment with OVCAR-5 ovarian; 33.3% with OVCAR-4 ovarian; 15.2% in the experiment with SK-OV-3 ovarian; 18.6% in the experiment with IGROV1 ovarian; 16.1% in the experiment with OVCAR-3 ovarian; 65.3% with HS 578T breast. Further, in the experiment on T-47D breast, the growth was 26.2%.

Regarding `Cc1c(NC(=O)CSc2nc3sc4c(c3c(=O)n2-c2ccc(Cl)cc2)CCCC4)c(=O)n(-c2ccccc2)n1C`, the growth was 97.3% in the experiment on EKVX NSCLC; 88.9% in the experiment on SN12C renal; 72.8% with UO-31 renal; 109% with TK-10 renal; 90.8% with ACHN renal; 65.1% with CAKI-1 renal. Moreover, the growth is 62.6% in the experiment on A498 renal; 98.2% in the experiment with CCRF-CEM leukemia; 71.3% with MOLT-4 leukemia; 86.1% in the experiment with SR leukemia; 86.7% in the experiment with RPMI-8226 leukemia; 97.1% in the experiment on OVCAR-8 ovarian. Also, the growth in the experiment with OVCAR-5 ovarian was 99.6%; in the experiment on OVCAR-4 ovarian, 91.9%; in the experiment with SK-OV-3 ovarian it was 93.8%; with IGROV1 ovarian, 84.9%; in the experiment on OVCAR-3 ovarian it was 100%; in the experiment on HS 578T breast it was 88.3%. Moreover, the growth with T-47D breast was 90.1%.

With `CCCSc1nc(Nc2ccc(/C(C)=N\NC(N)=S)cc2)c(C#N)c(-c2ccc(OC)cc2)n1`, the growth with EKVX NSCLC is 74.8%; in the experiment with SN12C renal, 33.5%; with UO-31 renal it was 28.3%; in the experiment with TK-10 renal, 33.4%; in the experiment on ACHN renal it was 47.2%; with CAKI-1 renal it was -7.3% (active). In addition, the growth in the experiment with A498 renal is 101%; in the experiment on CCRF-CEM leukemia, 89.2%; in the experiment with MOLT-4 leukemia, 80.4%; in the experiment on SR leukemia, 74.2%; in the experiment with RPMI-8226 leukemia, 71.9%; in the experiment on OVCAR-8 ovarian, 30.7%. Further, the growth with OVCAR-5 ovarian is 94.5%; in the experiment with OVCAR-4 ovarian, 28%; in the experiment on SK-OV-3 ovarian it was 97.3%; with IGROV1 ovarian, 81%; with OVCAR-3 ovarian, 67.3%; in the experiment with HS 578T breast, 25.3%. The growth in the experiment with NCI/ADR-RES ovarian was 56%; in the experiment with T-47D breast it was 86.6%.

For `CN1CCN(Cc2ccc(NC(=O)c3cncc(C#Cc4cnc5[nH]ncc5c4)c3)cc2C(F)(F)F)CC1`, the growth was 55.4% in the experiment on EKVX NSCLC; 14.4% with SN12C renal; 2.97% (active) in the experiment with UO-31 renal; 49.7% in the experiment with TK-10 renal; 8.5% (active) in the experiment on ACHN renal; -13.2% (active) in the experiment on CAKI-1 renal. For the same compound, the growth was -5.79% (active) in the experiment with A498 renal; 20.1% with CCRF-CEM leukemia; 16.9% with MOLT-4 leukemia; 10.6% with SR leukemia; 31.2% in the experiment on RPMI-8226 leukemia; 41.3% in the experiment on OVCAR-8 ovarian. Besides, the growth with OVCAR-5 ovarian is 41.6%; in the experiment on OVCAR-4 ovarian, 54.5%; with SK-OV-3 ovarian, 2.28% (active); with IGROV1 ovarian, 7.92% (active); with OVCAR-3 ovarian, 51.9%; in the experiment on HS 578T breast, 20.1%. Also, the figures for the growth in the experiment with NCI/ADR-RES ovarian and in the experiment with T-47D breast were 75.8% and 40.7%, respectively.

On to `Cc1nc(-c2cc3ccccc3oc2=O)ccc1C(=O)/C=C/c1ccc(Cl)c(Cl)c1`, for which the growth is 92.1% with EKVX NSCLC; 99.8% with SN12C renal; 89.4% in the experiment on UO-31 renal; 117% with TK-10 renal; 93.1% with ACHN renal; 95.7% with CAKI-1 renal. Also, the growth was 93.8% in the experiment on A498 renal; 104% in the experiment on CCRF-CEM leukemia; 102% in the experiment with MOLT-4 leukemia; 94.9% in the experiment with SR leukemia; 101% in the experiment with RPMI-8226 leukemia; 99.5% in the experiment on OVCAR-8 ovarian. Also, the growth with OVCAR-5 ovarian is 113%; in the experiment with OVCAR-4 ovarian, 107%; with SK-OV-3 ovarian it was 127%; in the experiment on IGROV1 ovarian it was 104%; in the experiment on OVCAR-3 ovarian, 111%; with HS 578T breast, 90.7%. Moreover, the growth with NCI/ADR-RES ovarian is 105%; in the experiment with T-47D breast it was 104%.

As for `CC(=O)Nc1cc(F)cc(-c2ccc3[nH]cc(-c4ccccc4)c3n2)c1`, the growth in the experiment with EKVX NSCLC was 43.7%; in the experiment with SN12C renal it was 32.7%; in the experiment on UO-31 renal, 10.1%; with TK-10 renal it was 48.6%; with ACHN renal, 15.9%; with CAKI-1 renal it was -37.1% (active). Further, the growth in the experiment on A498 renal is -20.1% (active); in the experiment with CCRF-CEM leukemia, 16.9%; in the experiment on MOLT-4 leukemia it was 9.24% (active); with SR leukemia, -1.91% (active); in the experiment with RPMI-8226 leukemia, 5.72% (active); in the experiment with OVCAR-8 ovarian, 34%. For the same compound, the growth in the experiment with OVCAR-5 ovarian is 27.4%; in the experiment on OVCAR-4 ovarian, 42.4%; with SK-OV-3 ovarian, 13.6%; in the experiment with IGROV1 ovarian, 25.7%; with OVCAR-3 ovarian, 32.5%; in the experiment with HS 578T breast it was 10.5%. Besides, the growth in the experiment with NCI/ADR-RES ovarian is 33.5%; in the experiment with T-47D breast it was 26.8%.

In the case of `Cc1nc2cnc(N)c(C#Cc3cncc(C(=O)Nc4ccc(Cl)c(C(F)(F)F)c4)c3)c2nc1C`, the growth was 82.4% with EKVX NSCLC; 36.3% in the experiment with SN12C renal; 19.9% in the experiment on UO-31 renal; 67.7% in the experiment on TK-10 renal; 30.3% in the experiment with ACHN renal; 18.8% in the experiment on CAKI-1 renal. In addition, the growth in the experiment with A498 renal was 55.4%; with CCRF-CEM leukemia, 23.2%; in the experiment with MOLT-4 leukemia, 35.6%; in the experiment with SR leukemia, -18.8% (active); in the experiment with RPMI-8226 leukemia, -10.2% (active); in the experiment on OVCAR-8 ovarian it was 69.7%. Further, the growth in the experiment on OVCAR-5 ovarian is 54.5%; in the experiment with OVCAR-4 ovarian, 65.2%; in the experiment on SK-OV-3 ovarian, 120%; in the experiment on IGROV1 ovarian it was 16.9%; in the experiment with OVCAR-3 ovarian, 39.3%; in the experiment with HS 578T breast, 35.4%. For the same compound, the growth in the experiment on T-47D breast was 109%.

Source of the values: PubChem BioAssay (NCI).
